# From PubChem BioAssay AID1159580 (chemical genetic matrix, 2015)
# Where “and” joins values, the source holds several entries; their conditions need not be identical. Equal values may be shown once. Hit rate of the full screen: of about 5,500 compounds, about 2,000 (36%) were called active. About 18% were inconclusive and are not listed. This is one part of the list. Values without a mark were called inactive. Rule as the data show it: active = normalized growth mostly below about 0.91 (no sharp cut-off); inconclusive = no clear call, values can overlap the other calls; inactive = mostly above about 0.92.
# Assay: chemical genetic growth profiling, strain panel (AID 1159580);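 also: tested at 20 µM; growth read once vehicle control cultures reached saturation at 30 °C; 1 = growth at the plate median or of vehicle wells; lower values mean less growth of the strain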
# Conditions: S. cerevisiae deletion strains, growth OD
compound,measurement,setting,value
Nc1cc(-c2ccncc2)c[nH]c1=O,normalized growth,"locus YAL021C, strain ccr4, hits give low values",0.86 (active)
same,normalized growth,"locus YAL026C, strain drs2, hits give low values",0.802 (active)
same,normalized growth,"locus YAL030W, strain snc1, hits give low values",0.885 (active)
same,normalized growth,"locus YBL061C, strain skt5, hits give low values",0.899 (active)
same,normalized growth,"locus YBR009C, strain hhf1, hits give low values",0.671 (active)
same,normalized growth,"locus YBR021W, strain FUR4, hits give low values",0.952
same,normalized growth,"locus YBR023C, strain chs3, hits give low values",0.832 (active)
same,normalized growth,"locus YBR171W, strain sec66, hits give low values",0.966
same,normalized growth,"locus YBR229C, strain ROT2, hits give low values",0.952
same,normalized growth,"locus YBR231C, strain swc5, hits give low values",0.562 (active)
same,normalized growth,"locus YBR279W, strain paf1, hits give low values",0.63 (active)
same,normalized growth,"locus YCL011C, strain gbp2, hits give low values",0.833 (active)
same,normalized growth,"locus YCL016C, strain dcc1, hits give low values",0.567 (active)
same,normalized growth,"locus YCL029C, strain bik1, hits give low values",0.988
same,normalized growth,"locus YCL061C, strain MRC1, hits give low values",0.901 (active)
same,normalized growth,"locus YCL069W, strain vba3, hits give low values",0.757 (active)
same,normalized growth,"locus YCR088W, strain abp1, hits give low values",0.925
same,normalized growth,"locus YDL005C, strain med2, hits give low values",0.971
same,normalized growth,"locus YDL035C, strain GPR1, hits give low values",0.907
same,normalized growth,"locus YDL040C, strain nat1, hits give low values",0.936
same,normalized growth,"locus YDL074C, strain BRE1, hits give low values",0.913
same,normalized growth,"locus YDL101C, strain DUN1, hits give low values",0.994
same,normalized growth,"locus YDL134C, strain PPH21, hits give low values",0.823 (active)
same,normalized growth,"locus YDL185W, strain tfp1, hits give low values",0.973
same,normalized growth,"locus YDL192W, strain arf1, hits give low values",0.974
same,normalized growth,"locus YDR001C, strain nth1, hits give low values",0.972
same,normalized growth,"locus YDR069C, strain doa4, hits give low values",0.885 (active)
same,normalized growth,"locus YDR101C, strain arx1, hits give low values",0.977
same,normalized growth,"locus YDR137W, strain rgp1, hits give low values",0.976
same,normalized growth,"locus YDR159W, strain sac3, hits give low values",0.928
same,normalized growth,"locus YDR162C, strain NBP2, hits give low values",0.949
same,normalized growth,"locus YDR195W, strain ref2",0.951
same,normalized growth,"locus YDR297W, strain sur2, hits give low values",0.856 (active)
same,normalized growth,"locus YDR318W, strain mcm21, hits give low values",0.809 (active)
same,normalized growth,"locus YDR334W, strain swr1, hits give low values",0.664 (active)
same,normalized growth,"locus YDR335W, strain msn5, hits give low values",0.934
same,normalized growth,"locus YDR388W, hits give low values",0.919 (active)
same,normalized growth,"locus YDR392W, strain spt3, hits give low values",0.265 (active)
same,normalized growth,"locus YDR502C, strain sam2, hits give low values",0.926
same,normalized growth,"locus YEL003W, strain gim4, hits give low values",0.624 (active)
same,normalized growth,"locus YEL037C, strain rad23, hits give low values",0.937
same,normalized growth,"locus YEL061C, strain CIN8 (second series), hits give low values",0.787 (active)
same,normalized growth,"locus YEL061C, strain CIN8, hits give low values",0.98
same,normalized growth,"locus YER015W, strain faa2, hits give low values",0.993
same,normalized growth,"locus YER016W, strain bim1, hits give low values",0.672 (active)
same,normalized growth,"locus YER110C, hits give low values",0.983
same,normalized growth,"locus YER111C, strain swi4, hits give low values",0.979
same,normalized growth,"locus YER155C, strain BEM2 (second series), hits give low values",0.368 (active)
same,normalized growth,"locus YER155C, strain BEM2, hits give low values",0.963
same,normalized growth,"locus YER167W, strain BCK2, hits give low values",0.86 (active)
same,normalized growth,"locus YFR010W, strain ubp6, hits give low values",0.863 (active)
same,normalized growth,"locus YGL078C, strain dbp3, hits give low values",0.976
same,normalized growth,"locus YGL086W, strain mad1, hits give low values",0.872 (active)
same,normalized growth,"locus YGL167C, strain pmr1, hits give low values",0.974
same,normalized growth,"locus YGL173C, strain kem1, hits give low values",0.715 (active)
same,normalized growth,"locus YGL227W, strain vid30, hits give low values",0.96
same,normalized growth,"locus YGL240W, strain doc1, hits give low values",0.684 (active)
same,normalized growth,"locus YGL248W, strain PDE1, hits give low values",0.678 (active)
same,normalized growth,"locus YGL253W, strain hxk2, hits give low values",0.523 (active)
same,normalized growth,"locus YGR078C, strain PAC10, hits give low values",0.527 (active)
same,normalized growth,"locus YGR135W, strain pre9, hits give low values",0.945
same,normalized growth,"locus YGR229C, strain SMI1, hits give low values",0.923
same,normalized growth,"locus YGR252W, strain gcn5, hits give low values",0.706 (active)
same,normalized growth,"locus YHR013C, strain ard1, hits give low values",0.506 (active)
same,normalized growth,"locus YHR027C, strain rpn1, hits give low values",0.872 (active)
same,normalized growth,"locus YHR030C, strain SLT2, hits give low values",0.959 and 1.04
same,normalized growth,"locus YHR079C, strain IRE1 (second series), hits give low values",0.988
same,normalized growth,"locus YHR079C, strain IRE1, hits give low values",1.04
same,normalized growth,"locus YHR094C, strain hxt1, hits give low values",0.978
same,normalized growth,"locus YHR129C, strain ARP1, hits give low values",0.961
same,normalized growth,"locus YHR142W, strain chs7, hits give low values",0.705 (active)
same,normalized growth,"locus YHR200W, strain rpn10, hits give low values",0.974
same,normalized growth,"locus YIL066C, strain RNR3, hits give low values",0.74 (active)
same,normalized growth,"locus YIL073C, strain SPO22, hits give low values",0.713
same,normalized growth,"locus YIL125W, strain kgd1, hits give low values",0.982
same,normalized growth,"locus YIR030C, strain dcg1, hits give low values",0.988
same,normalized growth,"locus YJL092W, strain hpr5, hits give low values",0.923
same,normalized growth,"locus YJL095W, strain BCK1 (second series), hits give low values",0.714 (active)
same,normalized growth,"locus YJL095W, strain BCK1, hits give low values",0.961 and 1.01
same,normalized growth,"locus YJL115W, strain asf1, hits give low values",0.932
same,normalized growth,"locus YJL129C, strain trk1, hits give low values",0.94
same,normalized growth,"locus YJL134W, strain LCB3, hits give low values",0.994
same,normalized growth,"locus YJL154C, strain vps35, hits give low values",0.964
same,normalized growth,"locus YJL164C, strain tpk1, hits give low values",0.69 (active)
same,normalized growth,"locus YJL166W, strain qcr8, hits give low values",0.539 (active)
same,normalized growth,"locus YJL168C, strain set2, hits give low values",0.986
same,normalized growth,"locus YJL187C, strain SWE1 (second series), hits give low values",0.96
same,normalized growth,"locus YJL187C, strain SWE1, hits give low values",0.755 (active)
